ST2 inh – blocks human ST2 binding to IL-33. inhibition, % for hits at 17 µM. AID 1259354. Q01638. AlphaLISA ST2-Fc/biotin-IL-33 interaction, 1 h. actives 2.3% (n = 78,000); in the data active = inhibition above about 30%
Target sequence (Q01638 whole entry, looked up): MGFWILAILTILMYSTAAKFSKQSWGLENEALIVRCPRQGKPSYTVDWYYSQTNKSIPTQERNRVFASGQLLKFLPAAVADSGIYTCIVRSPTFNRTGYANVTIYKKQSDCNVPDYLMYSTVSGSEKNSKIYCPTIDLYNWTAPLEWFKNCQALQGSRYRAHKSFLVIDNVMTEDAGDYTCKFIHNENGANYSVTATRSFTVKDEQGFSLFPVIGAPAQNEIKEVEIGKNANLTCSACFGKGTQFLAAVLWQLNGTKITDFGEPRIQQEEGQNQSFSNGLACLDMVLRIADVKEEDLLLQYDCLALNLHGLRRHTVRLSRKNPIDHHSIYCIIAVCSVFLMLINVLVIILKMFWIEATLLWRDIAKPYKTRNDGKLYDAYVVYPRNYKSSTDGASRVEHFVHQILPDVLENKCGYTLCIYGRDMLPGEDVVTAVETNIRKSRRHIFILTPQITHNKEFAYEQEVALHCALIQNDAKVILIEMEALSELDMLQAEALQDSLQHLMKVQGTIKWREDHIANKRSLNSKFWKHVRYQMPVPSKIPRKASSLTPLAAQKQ
Active calls of the source: *; i = inactive; ! = not active in a repeat. The entries come from a sample that favours hits as a whole.

SMILES	ST2 inh
CN(Cc1cc(-c2ccccc2)no1)C(=O)c1ccc(CO)o1	i
CC(C)N(Cc1nccn1C)C(=O)C1CC(=O)N(C)c2ccccc21 (stereo not given)	i
Cc1csc(=Nc2ccccc2)n1-c1ccccc1	32%*
COc1ccc(-c2cnn(-c3ccccc3)c2N)cc1OC	i
COc1ccc(C(CC(=O)N2CCN(c3cnccn3)CC2)c2ccccc2)cc1 (stereo not given)	i
Cc1cc(Nc2ccccc2)nc(Nc2ccc(NC(=O)c3cccc(Br)c3)cc2)n1	i
O=C(CCS(=O)(=O)c1cccc2nonc12)Nc1ccccc1F	i
O=C(Nc1ccccc1I)c1ccc(Cl)cc1[N+](=O)[O-]	30%*
O=C(NCc1ccc(F)cc1Cl)c1ccc2c(c1)NC(=O)C(N1CCOCC1)S2 (stereo not given)	i
O=C(CNS(=O)(=O)c1ccc(Br)s1)NCc1cccnc1	i
O=C(Nc1ccc(F)cc1)c1cc2cc3ccc(Cl)cc3nc2o1	37%*!
Cc1cccc(NS(=O)(=O)c2ccccc2[N+](=O)[O-])n1	i
CCOc1ccc(C(=O)Nc2ccc3nn(-c4ccc(OC)c(Cl)c4)nc3c2)cc1[N+](=O)[O-]	40%*
CCCOC(=O)C1C2C=CC3(CN(C(c4ccccc4)c4ccccc4)C(=O)C13)O2 (stereo not given)	i
O=c1[nH]c(/C=C/c2ccccc2)nc2sc3c(c12)CCCC3	i
COc1ccc(/C=C/CN2CCCC(CNC(=O)c3cccs3)C2)cc1 (stereo not given)	i
CC(C)c1ccc(N(C)C(=O)Cc2c(C(=O)O)[nH]c3ccccc23)cc1	i
CC(=O)Nc1ccc(N2CCOCC2)cc1	i
COc1cc(OC)c(C=Nc2ccc(O)cc2)cc1Br	51%*
COc1ccc(N2CC(NC(=O)c3ccc(Br)o3)CC2=O)cc1 (stereo not given)	31%*
CC1(C)OC(=O)C(=Cc2ccc(I)o2)C(=O)O1	93%*
O=C(O[C@@H]1Cc2c(O)cc(O)cc2O[C@@H]1c1cc(O)c(O)c(O)c1)c1cc(O)c(O)c(O)c1	31%*
Cc1ccc(C)c(CSC2=NCCN2C(=O)c2ccc(S(=O)(=O)N3CCOCC3)cc2)c1	i
O=C1CC(c2ccccc2)CN1Cc1nc(Cc2ccccc2)n[nH]1 (stereo not given)	i
CCCCC(=O)Nc1ccc(NC(=O)c2cccc(OCC)c2)cc1OC	i
SMILES	ST2 inh
CCn1cc(C(=O)N2CCN(C)CC2)c2cc(OC)c(OC)cc2c1=O	i
CC(=O)c1ccc(OC(=O)c2cc3cc(Br)ccc3oc2=O)cc1	i
CCCCc1ncc(CN2CCC3(CC2)C(=O)NCCN3C)[nH]1	i
Cc1nc2ccccc2c2oc(C(=O)N3CCN(c4ccccc4F)CC3)cc12	i
O=C(Nc1ccccc1C1CC1)c1ccc(Cl)cc1	i
Cc1ccc(CNS(=O)(=O)c2ccc(Br)s2)cc1	i
COc1ccc2nc3oc(C(=O)N4CCCCCC4)cc3cc2c1	i
CN(Cc1nc(-c2ccncc2)no1)C(=O)C1(c2ccccc2F)CC1	i
Cc1ncc2c(c1CNC(=O)/C=C/c1cccs1)CCN(C(=O)c1ccc(-n3cccn3)cc1)C2	i
CN1CCN(C(=O)CC[C@H]2CNC(=O)[C@@H]3[C@@H](CCN3C)N2C)CC1	i
O=C(O)c1ccc2c(c1)C(=O)N(c1ccc3sc(-c4ccccc4O)nc3c1)C2=O	i
O=C1C=C(c2cccs2)C[C@H](c2ccccc2)[C@H]1n1nnc([N+](=O)[O-])n1	41%*
O=C(Nc1ccccc1F)c1ccccc1	i
CC(=O)N(C1=C(N(C)C)C(=O)c2ccccc2C1=O)c1cccc(Cl)c1	31%*
COc1cc([N+](=O)[O-])ccc1N	i
COc1ccc(CCNC(=O)c2cn(Cc3cccc4ccccc34)nn2)cc1	i
N#Cc1ccc(-c2ccncc2)nc1SCc1ccc(F)cc1	34%*
O=C(CSc1nc2c(c(=O)n1-c1ccc(Cl)cc1)SCC2)Nc1cccc(Cl)c1	i
Cn1c2c(c3cc([N+](=O)[O-])ccc31)CCCC2=O	i
CC(=O)Nc1ccc(S(=O)(=O)NCc2ccccc2)cc1	i
Cc1cc([N+](=O)[O-])nn1CCCC(=O)NCc1ccc(Cl)cc1	i
O=C(CN1CCCC1)N1c2ccccc2Sc2ccc(C(F)(F)F)cc21	i
O=S(=O)(c1ccc(-c2csc(=Nc3ccccc3)n2CCCO)cc1)N1CCOCC1	39%*
O=C(CN(c1ccccc1)S(=O)(=O)c1ccc(Cl)cc1)N1CCCCC1	i
Oc1ccccc1/C=C/c1nc(-c2ccccc2O)n(-c2ccccc2)n1	36%*
SMILES	ST2 inh
COc1ccc(N=Cc2ccc(OCc3ccccc3)cc2)cc1OC	33%*
CC(O)c1nc2ccccc2n1CCCOc1ccccc1 (stereo not given)	i
COC1C(O)C(OC2CCC3(C)C(CCC45CCC6C7(COC(=O)C7)OC4(O)C6(C)CCC35)C2)OC(C)C1OC1OC(CO)C(OC2OC(CO)C(O)C(O)C2O)C(O)C1O (stereo not given)	i
Cc1ccc2[nH]c3c(c2c1)CN(C(=O)C1CCCN(CC(N)=O)C1)CC3 (stereo not given)	i
COc1ccc(C2C(C(N)=O)=C(C)Nc3nc(SCc4ccccc4F)nn32)cc1 (stereo not given)	i
COc1ccc(Cl)cc1NC(=O)Nc1ccccc1Sc1cc(C)nc2ncnn12	i
O=C(CN1C(=O)/C(=C/c2ccccc2F)Sc2ccccc21)NCc1ccco1	i
CC(C)(C)C(=O)NCc1cccnc1N1CCc2ccccc2C1	i
Cc1nn(C2CCCCC2)c2c1C(c1ccc3c(c1)nnn3C)CC(=O)N2 (stereo not given)	i
CCOc1cc(-c2nccn2C(C)c2nc(CC)no2)ccc1OC (stereo not given)	i
CCN(c1ccc(C)c(C)c1)S(=O)(=O)c1ccc2c(c1)CCN2C(=O)C1CC1	i
CCOC(=O)C1Nc2c(ccc(C(=O)O)c2C)C2C=CCC12 (stereo not given)	i
COc1ccc(C=Nc2ccc(O)cc2)c(OC)c1	32%*
O=c1oc(-c2cccs2)nc2sc3c(c12)CCC3	i
CCN(CC)c1ccc(C2C(C#N)=C(N)Oc3n[nH]c(-c4ccccc4)c32)cc1 (stereo not given)	i
O=S(=O)(NCc1ccc2[nH]c3c(c2c1)CCCC3)C1CC1	i
c1cnc(-c2cc(NCc3cccnc3)nc3[nH]ccc23)nc1	35%*
COc1ccc(Nc2ncnc3nc[nH]c23)cc1	i
O=C(Cc1ccc(F)cc1F)Nc1ccc(F)cc1	i
CS(=O)(=O)N(CC(=O)Nc1ccc(F)cc1)c1ccc(Cl)c(Cl)c1	i
Cc1ccc(C(NC(=O)c2ccc(-n3cnnc3)cc2)c2ccncc2)cc1 (stereo not given)	i
COc1ccc(N2CCSC2C(=O)c2ccccc2)cc1 (stereo not given)	32%*

From PubChem
